# The supplement of paper PMC13380429
# Test system: Vero E6 infected with SARS-CoV-2
# Assay: morphology score (similarity to uninfected cells); higher = more like uninfected cells
# Settings: 24 h
row,SMILES,morphology score
1,CCCSc1nc(N[C@@H]2C[C@H]2c2ccc(F)c(F)c2)c2nnn([C@@H]3C[C@H](OCCO)[C@@H](O)[C@H]3O)c2n1 [ticagrelor] (10 µM),-0.0229
2,O=C(c1ccc2nccnc2c1)N1CCCCC1 [ampalex] (10 µM),-0.0456
3,CCCNCCc1ccc(NS(=O)(=O)c2ccc(OC(F)(F)F)cc2)cc1 (10 µM),-0.19
4,O=C(Nc1ccc(S(=O)(=O)C(F)(F)F)cc1)C1=CCN(c2ncccc2C(F)(F)F)CC1 (10 µM),0.135
5,Cc1ccc(Oc2ccccc2-c2csc(N=C3NCCCN3)n2)c(C)c1 [abafungin] (10 µM),0.0754
6,CC[C@@H]1Cn2c(c3nc(-c4ccccc4)nc-3n(C)c2=O)N1 (10 µM),0.14
7,N=C(N)NC(=N)Nc1ccccc1 [1-phenylbiguanide] (10 µM),0.219
8,O=C(O)c1ccccc1C(=O)Nc1ccc(-c2ccccc2)cc1 [kartogenin] (10 µM),0.214
9,Oc1ccc2c3c1O[C@H]1c4[nH]c5c(c4C[C@@]4(O)[C@@H](C2)N(CC2CC2)CC[C@]314)C[C@@]1(O)[C@H]2Cc3ccc(O)c4c3[C@@]1(CCN2CC1CC1)[C@H]5O4 [nor-binaltorphimine] (10 µM),-0.0703
10,CN1[C@@H]2CC[C@H]1C[C@@H](OC(=O)c1c[nH]c3ccccc13)C2 [tropisetron] (10 µM),-0.0266
11,Cc1cc(Nc2ccc(NC(=O)c3ccc(Nc4ccnc5ccccc45)cc3)cc2)nc(N)n1 (0.833333 µM),-0.0128
12,Cc1cc2c(cc1CC(=O)c1sccc1S(=O)(=O)Nc1onc(C)c1Cl)OCO2 [sitaxentan] (10 µM),0.015
13,C=C(c1ccc(C(=O)O)cc1)c1cc2c(cc1C)C(C)(C)CCC2(C)C [bexarotene] (10 µM),0.18
14,FC(F)(F)C(F)(F)C(F)(F)C(F)(F)C(F)(F)C(F)(F)C(F)(F)C(F)(F)Br [perflubron] (10 µM),0.0887
15,Cc1noc(C)c1-c1ccc(-c2cc(C(N)=O)c(NC(N)=O)s2)c(O[C@H]2CCNC2)c1 (10 µM),0.0267
16,CCN(CC)CCOC(=O)c1cc(Cl)c(N)cc1OC (10 µM),0.128
17,COC(=O)c1cc(OC)c2c(c1-c1c(C(=O)OC)cc(OC)c3c1OCO3)OCO2 [bifendate] (10 µM),0.0714
18,CNC(C)(C)Cc1ccccc1 [mephentermine] (10 µM),-0.196
19,N#CSc1cc(SC#N)c(N)nc1N (0.833333 µM),0.125
20,COc1cc2nccc(Oc3ccc(NC(=O)C4(C(=O)Nc5ccc(F)cc5)CC4)cc3)c2cc1OC [cabozantinib] (0.833333 µM),0.329

row,SMILES,morphology score
1,C[C@]12CC[C@@H](O)C[C@H]1CC[C@@H]1[C@@H]2CC[C@]2(C)C(=O)CC[C@@H]12 [3-alpha-hydroxy-5-beta-androstan-17-one] (10 µM),0.223
2,CCC1=C[C@@H]2CN(C1)Cc1c([nH]c3ccccc13)[C@@](C(=O)OC)(c1cc3c(cc1OC)N(C)[C@H]1[C@@](O)(C(=O)OC)[C@H](OC(C)=O)[C@]4(CC)C=CCN5CC[C@]31[C@@H]54)C2 [vinorelbine] (10 µM),-0.193
3,CCCCN(Cc1ccc(C(=O)NO)cc1)C(=O)Nc1ccccc1 [nexturastat-A] (0.833333 µM),0.112
4,O=S(=O)(c1ccccc1)c1cnc2c(N3CCNCC3)cccc2c1 (10 µM),-0.0691
5,Fc1ccc(C(OCCN2CCN(C/C=C/c3ccccc3)CC2)c2ccc(F)cc2)cc1 (10 µM),0.456
6,CC(C)(C)CC(C)(C)c1ccc(O)c(Cc2ccc(Cl)cc2Cl)c1 [clofoctol] (10 µM),0.121
7,O=C1CNC(=O)CN1 [piperazinedione] (0.833333 µM),0.0804
8,Cc1ccc(/C=N/NC(=O)c2ccccc2Oc2ccccc2)o1 (10 µM),0.268
9,COc1cc2ncnc(Nc3ccc(O)c(Br)c3)c2cc1OC (10 µM),-0.194
10,CN1CCN(C2CCN(C(=O)Nc3cc(Oc4ccc(NC(=O)C5(C(=O)Nc6ccc(F)cc6)CC5)c(F)c4)ccn3)CC2)CC1 [golvatinib] (0.833333 µM),0.0621
11,CCCOC(C(=O)OC1CCN(C)CC1)(c1ccccc1)c1ccccc1 [propiverine] (10 µM),0.677
12,CC(=O)Nc1ccc(OC[C@](C)(O)C(=O)Nc2ccc([N+](=O)[O-])c(C(F)(F)F)c2)cc1 [andarine] (10 µM),-0.0126
13,Cc1ncc(OC[C@@]2(c3cccc(F)c3)C[C@H]2C(=O)Nc2ccc(F)cn2)c(C)n1 [lemborexant] (10 µM),0.0108
14,Cc1ccccc1N1CCN(S(=O)(=O)C[C@]23CC[C@H](C[C@@H]2NC(=O)[C@@H](N)CCS(C)(=O)=O)C3(C)C)CC1 (10 µM),0.049
15,Nc1c(S(=O)(=O)O)cc(Nc2cccc3ccccc23)c2c1C(=O)c1ccccc1C2=O (10 µM),0.145
16,COC1=C2C[C@@H](C)C[C@H](OC)[C@H](O)[C@@H](C)/C=C(\C)[C@H](OC(N)=O)[C@@H](OC)/C=C\C=C(/C)C(=O)NC(=CC1=O)C2=O [geldanamycin] (0.833333 µM),-0.177
17,C[C@@]12CCc3occc3[C@H]1CC[C@@]13C[C@@H](CC[C@H]12)[C@@](O)(CO)C3 [cafestol] (10 µM),-0.0842
18,CCCCCCCCCCCCCCCCCCN(CCCCCCCCCCCCCCCCCC)CCCN(CCO)CCO [avridine] (10 µM),0.0689
19,COc1ccc(C2CC(c3ccccc3)=NN2c2ccc(S(N)(=O)=O)cc2)cc1 (stereo not given) (10 µM),0.152
20,Cc1cn([C@@H]2C[C@@H](O)[C@H](CO)O2)c(=O)[nH]c1=O [telbivudine] (10 µM),-0.036
